Records with an inconclusive call do not appear. A call without a number means that no potency is given here. Active and inactive are the calls of the source. Calls follow the shape of the dose curve; as a rule, active = well fitted curve in the direction sought with a large enough effect in the signal ratio, with a control signal flat (not every such curve was filed as active); inconclusive = small, poorly fitted or top-dose-only effect, or effect the other way, or a change in a side signal; inactive = no such curve, though single readings can be large or run the other way; the % refers to the signal ratio.

Sequence of Estrogen receptor (Homo sapiens) (P03372 whole entry, looked up): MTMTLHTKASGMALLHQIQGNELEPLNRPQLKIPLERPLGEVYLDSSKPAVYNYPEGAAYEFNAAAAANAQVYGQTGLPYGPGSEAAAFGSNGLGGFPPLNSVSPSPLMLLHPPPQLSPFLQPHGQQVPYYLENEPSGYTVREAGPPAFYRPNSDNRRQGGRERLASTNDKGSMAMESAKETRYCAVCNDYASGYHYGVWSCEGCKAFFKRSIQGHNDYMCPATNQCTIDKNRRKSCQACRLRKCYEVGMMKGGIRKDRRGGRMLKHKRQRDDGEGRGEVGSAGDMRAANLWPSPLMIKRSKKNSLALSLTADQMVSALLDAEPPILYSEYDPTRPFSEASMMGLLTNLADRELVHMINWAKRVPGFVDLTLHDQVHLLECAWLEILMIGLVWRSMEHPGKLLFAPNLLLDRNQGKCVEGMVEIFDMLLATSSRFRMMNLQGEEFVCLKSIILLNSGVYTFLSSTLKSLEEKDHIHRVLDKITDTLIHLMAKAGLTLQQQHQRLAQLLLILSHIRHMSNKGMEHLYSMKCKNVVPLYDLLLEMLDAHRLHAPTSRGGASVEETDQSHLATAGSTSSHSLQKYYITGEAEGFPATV

The assay concerns the target Estrogen receptor (Homo sapiens) (UniProt P03372). As to the kind of experiment: qHTS assay for small molecule antagonists of estrogen receptor alpha signaling (AID 588513). The note with it: ER-alpha-UAS-bla HEK293, beta-lactamase ratio, antagonist mode; series mostly up to 76.9 µM. An excerpt: NIH Chemical Genomics Center [NCGC]
U.S. Environmental Protection Agency [EPA]
National Institutes of Environmental Health Sciences [NIEHS]
National Toxicology Program [NTP]
Estrogen receptor alpha (ER-alpha) is an important member of nuclear hormone receptors. ER-alpha plays important role in breast cancer as well as in other women's health issues. The majority of breast cancers is estrogen receptor (ER) positive and depends on estrogen for growth. There is also growing concern for some of environmental chemicals which may contribute the increasing the incidence of breast cancer. Therefore, it is important to understand the effect of environmental chemicals in ER-alpha signaling pathway.
NCGC Assay Protocol Summary
Using a beta-lactamase reporter-gene under control of the ER response element, a cell-based assay [ER-alpha-UAS-bla GripTiteTM cell-Based Assay from Invitrogen] was used to measure ER-alpha signaling pathway in antagonist mode. ER-alpha-UAS-bla-GripTite HEK 293 cells were used with assay medium containing 2% charcoal/dextran treated FBS, 0.1 mM NEAA and 1 mM sodium pyruvate. Cells were cultured in this assay medium overnight in the flasks before the assay. The assay was performed in clear bottom black Greiner 1536-well plates. 17-beta-estradiol was used as a positive control in the screen. Library compounds were measured for their ability to inhibit the reporter gene activity. Compounds were screened in a titration series in 1536-well format. […] Data was normalized relative to 17-beta-estradiol control (0.5nM, 100%), and DMSO only wells (basal, 0%). Concentration-response titration points for each compound were fitted to the Hill equation yielding concentrations of half-maximal inhibition (IC50) and maximal response (efficacy) values.
qHTS protocol for ER-alpha beta-lactamase assay in antagonist mode
[Step] [Parameter] [Value] [Description]
1. Reagent; 5 uL; 5000 cells/well
2. Incubation; 37 C for 4 hrs
- Dose response, Start 38uM, 1:2 dilutions with duplicates
- Two columns with 38 and 19uM (final) concentration.
5. Agonist (Stimulator); 1uL; 17-beta-estradiol at 0.5nM (final) concentration
6. Incubation; 37 C for 18 hrs
7. Detection reagent; 1 uL of CCF4-dye
8. Incubation; RT for 2 hrs
9. Detection; Fluorescence; Envision plate reader or Acumen plate reader
On to `O=C(O)C(c1ccc(Cl)cc1)c1ccc(Cl)cc1`, for which the Potency result is “inactive”.
Next, `CCCCCCCCCCCCO`: “inactive”.
With `C[Si](Cl)(Cl)c1ccccc1` the entry was “inactive”; with `CCCCOCC(C)OCC(C)O` (stereo not given), “inactive”.
With `O=C(O)c1ccc(C(=O)O)c(C(=O)O)c1` the entry was “inactive”.
In the case of `CCCCCCCCCCCCCCCCCC(N)=O`, the Potency entry was “inactive”.
For `CCCCN(CCCC)CCCC`, the Potency entry is “inactive”.
Next, `C[Si](Cl)(Cl)[Si](C)(Cl)Cl`: “inactive”; `NNS(=O)(=O)c1ccc(Oc2ccc(S(=O)(=O)NN)cc2)cc1`: “inactive”; `O=C(OCC1CCC2OC2C1)C1CCC2OC2C1` (stereo not given): “inactive”.
Next, `CCCCCCCCCCCCCc1ccccc1`: “inactive”; `C=Cc1ccccc1Br`: “inactive”; `OCCC(F)(F)C(F)(F)C(F)(F)C(F)(F)C(F)(F)C(F)(F)C(F)(F)C(F)(F)F`: “inactive”.
Next, `CCCCCCCCCCCCCCC(=O)OC`: “inactive”; `CCCCOCCOCCOCCO`: “inactive”; `CCOC(=O)C1=NN(c2ccc(Cl)cc2Cl)C(C)(C(=O)OCC)C1` (stereo not given): “inactive”.
As for `CCC(=O)C1C(=O)CC(C(=O)O)CC1=O` (stereo not given), the Potency result is “inactive”.
With `C=CC(=O)NC(C)(C)CS(=O)(=O)O` the entry was “inactive”; with `CC(C)O.CC(C)O.CC(C)O.CC(C)O.[Ti]`, “inactive”.
With `Cl[Si](Cl)(c1ccccc1)c1ccccc1` the entry was “inactive”; with `CCSC(=O)N(CC(C)C)CC(C)C`, “inactive”.
Next, `C=C(C)C(=O)OCCOC(=O)C(=C)C`: “inactive”; `Nc1nc(N)nc(-c2ccccc2)n1`: “inactive”.
Consider `O=C(O)c1ccc2c(c1)C(=O)OC2=O`, for which the Potency entry is “inactive”.
As to `CC1(C)[C@@H](C=C(Cl)Cl)[C@@H]1C(=O)OCc1cccc(Oc2ccccc2)c1`, the Potency entry was “inactive”.
With `CCOC(=O)c1ccccc1C` the entry was “inactive”; with `O=C(O)CCCCCCCCCCC(=O)O`, “inactive”; with `C=Cc1ccc(P(c2ccccc2)c2ccccc2)cc1`, “inactive”.
Next, `CC(=O)N(CCN(C(C)=O)C(C)=O)C(C)=O`: “inactive”.
In the case of `CC(C)CCCCCCc1ccc(OCCOCCO)cc1`, the Potency is 28.2 µM [inhibitor] (active).
With `CC(Cl)(Cl)C(=O)OCCOc1cc(Cl)c(Cl)cc1Cl` the entry was “inactive”.
Turning to `CCCCC(CC)C(=O)OCCOCCOCCOC(=O)C(CC)CCCC` (stereo not given), the Potency result was “inactive”.
With `CCCCCc1ccc(N)cc1` the entry was “inactive”.
Next, `CCCCCCCC(=O)OC`: “inactive”; `NN(c1ccccc1)c1ccccc1`: “inactive”.
For `O=S(=O)(O)c1ccc(N=Nc2c(O)ccc3cc(S(=O)(=O)O)ccc23)cc1`, the Potency result is “inactive”.
Next, `CCCCCCCCCCCCCCN`: “inactive”; `CCC(C)(C)C1CCC(O)CC1` (stereo not given): “inactive”; `CCC(=O)OCCc1ccccc1`: “inactive”.
Regarding `CC1(C)C(=O)NC(=O)N1CO`, the Potency result is “inactive”.

For the origin of these results see PubChem BioAssay (NCATS).
